The whole screen tested about 1,200 compounds, of which about 65 (5%) were called active.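 Rule for the calls: active = at either tested dose, response and 90th-percentile vesicle-stain brightness of CD8 cells under set limits and under 9% cells vesicle-bound; inactive = the rest.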 Only a selection was taken, and actives are over-represented in it overall.
Experiment: modulators of CD8 T cell-vesicle binding, confirmation, cherry-picked primary hits, two concentrations (AID 2810);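 note: lower values mean blocking of vesicle binding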;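 for percent response (vesicle binding): ratio of mean FL2 vesicle stain of CD8+ cells to that row's control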
Conditions: 2C CD8+ T cell-vesicle binding, flow cytometry; for double positive events: CD8+/vesicle+ events
[1] = at 15.4 µM, stronger effect = lower value

| Compound | double positive events (at 7.7 µM) [%] | double positive events [1] [%] | percent response (vesicle binding) [1] | percent response (vesicle binding) (response, at 7.7 µM) [%] |
| --- | --- | --- | --- | --- |
| CS(=O)(=O)NCc1ccccc1Br | 31 | 2.7 | 34% (active) | 371 |
| Cc1cc2ncn(C(=O)N3CCCCCC3)c2cc1C | 6.8 | 21.3 | 112% (inactive) | 241 |
| Cc1c2cccn2cc[n+]1C | 16.6 | 4.4 | 29.6% (active) | 159 |
| O=C(OCCOc1cccc(Cl)c1)c1ccc(F)c(S(=O)(=O)N2CCOCC2)c1 | 24.5 | 0.7 | 42.7% (active) | 333 |
| C/C(=N\Nc1nc2ccccc2[nH]1)c1cc2ccccc2o1 | 14.4 | 31.4 | 271% (inactive) | 266 |
| CC(C)(CNC(=O)c1cc2c(s1)CCCC2)N1CCOCC1 | 8 | 20.9 | 213% (inactive) | 164 |
| O=C(O)C1CCC(Cn2c(SCc3cc(=O)n4cc(Cl)ccc4n3)nc3ccsc3c2=O)CC1 (configuration not stated) | 29.3 | 9 | 76.3% (inactive) | 339 |
| O=S(=O)(NN=C1CCCCCCC1)c1ccc(Br)cc1 | 13.7 | 7.3 | 144% (inactive) | 120 |
| CCn1nc(C(=O)NCCc2ccc3c(c2)OCCO3)c2ccccc2c1=O | 9.8 | 15.2 | 173% (inactive) | 148 |
| O=C(c1c[nH]c2ccccc12)N1CCN(Cc2ccccc2)CC1 | 13.7 | 10.6 | 47.9% (inactive) | 181 |
| Cc1cccc(C(=O)OCC(=O)Nc2ccc3c(c2)OCCO3)c1O | 10.2 | 29.9 | 717% (inactive) | 113 |
| O=C(c1ccc(N2C(=O)C3CC=C(Cl)CC3C2=O)cc1)N1CCCCC1 (configuration not stated) | 19.3 | 5.2 | 56.9% (active) | 195 |
| CCSc1nnc(NC(=O)c2ccc(F)c(S(=O)(=O)N3CCOCC3)c2)s1 | 23.7 | 34.2 | 203% (inactive) | 209 |
| CCCCCC(=O)N[C@@H](c1ccccc1)[C@@H](O)C(=O)O[C@H]1C[C@@]2(O)[C@@H](OC(=O)c3ccccc3)C3[C@](C)(C(=O)[C@H](OC(C)=O)C(=C1C)C2(C)C)[C@@H](O)C[C@H]1OC[C@@]31OC(C)=O (some centres not stated) | 16.4 | 12 | 252% (inactive) | 302 |
| O=C(COC(=O)C1(c2cccc(F)c2)CCCC1)NCc1ccc2c(c1)OCO2 | 15.2 | 3.1 | 106% (inactive) | 82.7 |
| O=C(COc1ccccc1)Nc1cc(S(=O)(=O)N2CCOCC2)ccc1N1CCCC1 | 28.3 | 4.1 | 138% (inactive) | 164 |
| CC(C)(C)NC(=O)CON=C1c2ccccc2-c2ccccc21 | 8.8 | 30.6 | 361% (inactive) | 203 |

| Compound | double positive events (at 7.7 µM) [%] | double positive events [1] [%] | percent response (vesicle binding) [1] | percent response (vesicle binding) (response, at 7.7 µM) [%] |
| --- | --- | --- | --- | --- |
| Cc1ccc(S(=O)(=O)Nc2c3ccccc3nc(=O)n2-c2ccccc2)cc1 | 21.4 | 7.9 | 50.6% (active) | 180 |
| CCOc1ccccc1NC(=O)C(OC(=O)c1ccccc1O)c1ccccc1 (configuration not stated) | 6.9 | 21.5 | 190% (inactive) | 189 |
| O=C(NCC1CCCCC1)c1ccc(Cl)c(S(=O)(=O)N2CCOCC2)c1 | 9.2 | 22.8 | 342% (inactive) | 135 |
| CCOc1ccc(-c2cn(-c3ccc(OC)cc3)c(SC)n2)cc1 | 11.4 | 13.4 | 155% (inactive) | 303 |
| COc1ccc(/C=C2\SC(N3CCc4ccccc4C3)=NC2=O)cc1OC | 22.6 | 2.9 | 42% (active) | 201 |
| CCNC(=O)CSc1nc(-c2ccccc2)cs1 | 25.1 | 14.3 | 215% (inactive) | 240 |
| Cc1ccc(/C=N/Nc2ccc(F)cc2F)s1 | 17.7 | 29.3 | 280% (inactive) | 159 |
| COc1ccc(NC(=O)Nc2ccc(O)c3ccccc23)cc1 | 5.3 | 10 | 103% (active) | 35.3 |
| COC(=O)[C@]1(C)N[C@H](CN(C)S(=O)(=O)c2ccc(OC(F)(F)F)cc2)[C@@H]2C(=O)N(C)C(=O)[C@@H]21 | 9.2 | 26.1 | 907% (inactive) | 443 |
| COc1cccc(NC(=O)Nc2ccc3nc(C)c(C)nc3c2)c1 | 9.8 | 8.7 | 103% (inactive) | 154 |
| Cc1oc(-c2ccccc2)nc1Cn1cccc1C1=NC(c2ccccc2)CO1 (configuration not stated) | 13.6 | 14.5 | 105% (inactive) | 179 |
| CCOC(=O)CSc1nnc(-c2ccc(Cl)cc2Cl)o1 | 16.3 | 10.1 | 118% (inactive) | 276 |
| C/C(=N\NC(=O)c1ccc(Br)o1)c1cc2c(cc1NC(=O)CCC(=O)O)OCO2 | 36.2 | 13.6 | 208% (inactive) | 305 |
| COc1ccc(Cl)cc1NC(=O)/C=C/C(=O)O | 13.3 | 24.2 | 251% (inactive) | 192 |
| c1csc(-c2nc3ccccc3[nH]2)c1 | 38.6 | 18.6 | 255% (inactive) | 233 |
| CN(Cc1ccccc1)C(=O)c1ccc(NC(=O)Cc2cccc(NC(=O)C3CCCN(C(=O)C4CCC4)C3)c2)cc1 (configuration not stated) | 7.8 | 4.3 | 54.8% (active) | 219 |
